Reference: PubChem BioAssay AID1233 (SRMLSC, 2008)
Results with a measured potency or affinity are listed apart. Activity calls are given as the source filed them.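 How the source made its calls: active means a dose-response curve fit returns a half-maximal inhibitory concentration, extrapolated values included; inactive means the fit returns no such concentration.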 Residues, ends and D or L forms follow the SMILES beside them.

These compounds were tested against HMG-CoA reductase [Enterococcus faecalis] (UniProt Q9FD70) (assay: inhibitors of E. faecalis class II HMGR, confirmation, biochemical, Enterococcus faecalis (AID 1233;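 further: 0% = full reaction carrier wells and 100% = background wells lacking mevalonate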)). Conditions: purified E. faecalis HMGR, NADPH absorbance 340 nm kinetics; series mostly up to 100 µM; inhibition: at the top concentration.
For COc1ccc(NC(=O)c2c(C)nn(Cc3ccccc3Cl)c2Cl)cc1Cl, the “inhibition” value was 0.95% (inactive).
With CCN(CCNc1ccc([N+](=O)[O-])c2cccnc12)S(=O)(=O)c1ccccc1 the “inhibition” value was -0.43% (inactive).
With CCN1CCN(C(=O)Cc2ccccc2OC)CC1 the “inhibition” value was -4.39% (inactive).
For COc1ccc(CCn2c(O)c(C=NCCCn3ccnc3)c(=O)[nH]c2=O)cc1OC, the “inhibition” value was -9.15% (inactive).
For O=[N+]([O-])/C(Cl)=C1\NCCN1Cc1ccc(Cl)nc1, the “inhibition” value was -0.72% (inactive).
With OC(Cn1c2ccccc2c2ccccc21)C[n+]1cccc2ccccc21 (stereo unspecified) the “inhibition” value was -0.21% (inactive).
In the case of CC1(C)C(C(=O)NCc2ccco2)C1(C)C, the “inhibition” value is reported as -1.02% (inactive).
CCCCC(CC)CNCC(O)c1ccccc1 (stereo unspecified) was tested, and the “inhibition” value was -0.48% (inactive).
For CCCn1cc(C(=O)O)cn1, the “inhibition” value was -0.87% (inactive).
In the case of O=C(O)[C@@H]1C[C@H]1[C@@H](NP(=O)(c1ccccc1)c1ccccc1)c1ccccc1, the “inhibition” value is reported as -6.79% (inactive).
With CC(C)Oc1cccc(NC(=O)c2cccn(Cc3ccc4c(c3)OC(F)(F)O4)c2=O)c1 the “inhibition” value was 0.02% (inactive).
For CCc1ccc(NC(=O)C(C)OC(=O)c2c(C)nn(Cc3ccccc3)c2Cl)cc1 (stereo unspecified), the “inhibition” value was -2.14% (inactive).
In the case of Cc1c(P(=S)(c2ccccc2)c2ccccc2)[n+]2ccccc2n1C, the “inhibition” value is reported as -0.09% (inactive).
For CC(C)C[C@H](NC(=O)[C@@H]1CCCN1C(=O)[C@@H](N)Cc1ccc(O)cc1)C(=O)NCC(N)=O (H-YPLG-NH2), the “inhibition” value was -4.74% (inactive).
In the case of COc1ccc(C(=O)C2CCCN(Cc3cnc(C)s3)C2)c(OC)c1 (stereo unspecified), the “inhibition” value is reported as -9.69% (inactive).
In the case of COc1ccc(C[C@@H]2c3cc(O)c(OC)cc3CCN2C)cc1O, the “inhibition” value is reported as -10.2% (inactive).
